# Reference: PubChem BioAssay (EPA / NIEHS)
# “And” between values parts separate entries of the source, which are not always exact repeats. Identical values can stand only once. The source holds several records for some structures; these can differ, active in one and inactive in another. The source made the active and inactive calls. How the source made its calls: active means hit-call score of the fitted dose curve at least 0.9, where 1 is the maximum; inactive means score below 0.9.
# Key:
# [1] = read-out: Interleukin-1 alpha (IL1a), IL1A (gene 3552); assay: BSK_KF3CT_IL1a: BioMAP Diversity Plus: KF3CT Assay for Interleukin-1 alpha (IL1a) Biomarker Activity (AID 2283070); settings: primary human keratinocytes with fibroblasts; actives raise or lower the signal
# Procedure, shortened: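 Human keratinocyte plus foreskin fibroblast primary co-culture, sampled 24 h after chemical dosing. IL-1a measured by ELISA; responses fitted bidirectionally against DMSO baseline (negative control), so gain or loss of signal both count.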
# [2] = read-out: TIMP metallopeptidase inhibitor 2 (TIMP2), TIMP2 (gene 7077); assay: BSK_KF3CT_TIMP2: BioMAP Diversity Plus: KF3CT Assay for TIMP metallopeptidase inhibitor 2 (TIMP2) Biomarker Activity (AID 2283071); settings: primary human keratinocytes with fibroblasts; actives raise or lower the signal
# Procedure, shortened: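 Cells: human keratinocytes co-cultured with foreskin fibroblasts. Treat with chemical, 24 h. Measure TIMP-2 by ELISA; fit curves bidirectionally vs DMSO baseline.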
# [3] = read-out: Transforming growth factor beta 1 (TGFb1), TGFB1 (gene 7040); assay: BSK_KF3CT_TGFb1: BioMAP Diversity Plus: KF3CT Assay for Transforming growth factor beta 1 (TGFb1) Biomarker Activity (AID 2283072); settings: primary human keratinocytes with fibroblasts; actives raise or lower the signal
# Procedure, shortened: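 Primary human skin cells (keratinocytes, foreskin fibroblasts) were co-cultured, exposed to test chemical and sampled at 24 h. TGF-b1 levels were measured by ELISA and fitted bidirectionally relative to DMSO.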
# [4] = read-out: C-C motif chemokine 2 (Homo sapiens) (UniProt P13500); assay: BSK_KF3CT_MCP1: BioMAP Diversity Plus: KF3CT Assay for Monocyte Chemoattractant Protein 1 (MCP1/CCL2) Biomarker Activity (AID 2283073); settings: primary human keratinocytes with fibroblasts; actives raise or lower the signal
# Procedure, shortened: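 ELISA read-out of MCP-1, 24 h post-dose, in primary human skin keratinocytes co-cultured with fibroblasts. Parallel SRB staining monitors cytotoxicity; changes fitted both directions relative to DMSO.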
# [5] = read-out: Matrix Metallopeptidase 9 (MMP9), MMP9 (gene 4318); assay: BSK_KF3CT_MMP9: BioMAP Diversity Plus: KF3CT Assay for Matrix Metallopeptidase 9 (MMP9) Biomarker Activity (AID 2283074); settings: primary human keratinocytes with fibroblasts; actives raise or lower the signal;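 on AC50: MMP9 protein level quantified by ELISA in the co-culture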
# Procedure, shortened: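 Keratinocyte plus foreskin fibroblast human primary skin co-culture was dosed with chemical and MMP-9 was quantified by ELISA 24 h later. Bidirectional curve fitting used DMSO as negative control and activity baseline.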
# [6] = read-out: urokinase plasminogen activator (uPA), PLAU (gene 5328); assay: BSK_KF3CT_uPA: BioMAP Diversity Plus: KF3CT Assay for urokinase plasminogen activator (uPA) Biomarker Activity (AID 2283075); settings: primary human keratinocytes with fibroblasts; actives raise or lower the signal
# Procedure, shortened: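 Human keratinocyte plus foreskin fibroblast primary co-culture exposed to chemical for 24 h. uPA levels were quantified by ELISA, and activity was fitted bidirectionally against a DMSO negative-control baseline.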
# CD40, CD40 (gene 958) = assay: BSK_LPS_CD40: BioMAP Diversity Plus: LPS Assay for CD40 Biomarker Activity (AID 2283076); settings: primary human HUVEC with PBMC; actives raise or lower the signal
# Procedure, shortened: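 In the LPS system of human endothelial cells with peripheral blood mononuclear cells, CD40 levels were read by ELISA 24 h post-treatment. Signal changes in either direction were fitted against the DMSO baseline, with parallel SRB protein staining.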
# [7] = read-out: Interleukin-8 (IL8), CXCL8 (gene 3576); assay: BSK_LPS_IL8: BioMAP Diversity Plus: LPS Assay for Interleukin-8 (IL8) Biomarker Activity (AID 2283078); settings: primary human HUVEC with PBMC; actives raise or lower the signal
# Procedure, shortened: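 ELISA read-out of IL-8 after 24 h chemical treatment of LPS-activated endothelial/PBMC human primary co-cultures. Changes either up or down relative to DMSO; overt cytotoxicity checked by sulforhodamine B staining in parallel wells.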
# [8] = BSK_LPS_SRB: Viability Assessment in the BioMAP Diversity Plus: LPS Assay (AID 2283079); settings: primary human HUVEC with PBMC;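 further: total protein by sulforhodamine B absorbance as a cytotoxicity measure; measured one day after compound addition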
# Procedure, shortened: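 SRB viability endpoint: cells fixed with 10% TCA, stained with 0.1% SRB, read at 560 nm, 24 h post-dose. HUVEC/PBMC co-culture; signal change in either direction scored relative to DMSO.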
# [9] = read-out: E-selectin (Homo sapiens) (UniProt P16581); assay: BSK_LPS_Eselectin: BioMAP Diversity Plus: LPS Assay for Eselectin Biomarker Activity (AID 2283077); settings: primary human HUVEC with PBMC; actives raise or lower the signal
# Procedure, shortened: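 E-selectin ELISA on LPS-stimulated endothelial cell/PBMC co-cultures, read 24 h post-treatment; gains and losses fitted against DMSO. Parallel SRB staining (0.1% SRB after 10% TCA fixation, 560 nm) flags overt cytotoxicity.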
# Sequence of E-selectin (Homo sapiens) (P16581 whole entry, looked up): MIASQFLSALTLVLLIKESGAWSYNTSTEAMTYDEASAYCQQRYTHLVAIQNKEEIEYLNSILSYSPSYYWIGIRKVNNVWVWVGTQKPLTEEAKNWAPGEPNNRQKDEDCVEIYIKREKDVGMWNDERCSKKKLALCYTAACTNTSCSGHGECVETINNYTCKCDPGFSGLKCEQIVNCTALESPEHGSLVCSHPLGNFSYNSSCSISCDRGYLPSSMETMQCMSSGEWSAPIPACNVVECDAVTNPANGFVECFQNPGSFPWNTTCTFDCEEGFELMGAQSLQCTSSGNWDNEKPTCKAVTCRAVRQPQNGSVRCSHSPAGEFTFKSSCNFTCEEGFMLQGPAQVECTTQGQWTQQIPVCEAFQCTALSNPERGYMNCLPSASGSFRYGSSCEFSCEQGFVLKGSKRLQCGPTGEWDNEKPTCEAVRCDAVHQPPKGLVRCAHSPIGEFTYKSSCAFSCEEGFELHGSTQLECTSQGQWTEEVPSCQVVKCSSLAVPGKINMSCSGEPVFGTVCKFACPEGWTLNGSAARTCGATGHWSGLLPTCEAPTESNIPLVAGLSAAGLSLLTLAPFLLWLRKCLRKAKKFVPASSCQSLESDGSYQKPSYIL
smiles,measurement,setting,value
O=C(O)COc1ccc(Cl)cc1Cl,outcome,[1],inactive
same,outcome,[2],inactive
same,outcome,[3],inactive
same,outcome,[4],inactive
same,outcome,[5],inactive
same,outcome,[6],inactive
same,outcome,"CD40, CD40 (gene 958)",inactive
same,outcome,[7],inactive
same,outcome,[8],inactive
CCOC1Oc2ccc(OS(C)(=O)=O)cc2C1(C)C (centres undefined),outcome,[1],inactive
same,outcome,[2],inactive
same,outcome,[3],inactive
same,outcome,[4],inactive
same,outcome,[5],inactive
same,outcome,[6],inactive
same,outcome,"CD40, CD40 (gene 958)",inactive
same,outcome,[9],inactive
same,outcome,[7],inactive
same,outcome,[8],inactive
Clc1ccccc1-c1nnc(-c2ccccc2Cl)nn1,AC50,[1],2.76 µM (active)
same,outcome,[2],inactive
same,outcome,[3],inactive
same,outcome,[4],inactive
same,outcome,[5],inactive
same,outcome,[6],inactive
same,outcome,"CD40, CD40 (gene 958)",inactive
same,outcome,[9],inactive
same,outcome,[7],inactive
same,outcome,[8],inactive
CC1(c2ccc(Oc3ccccc3)cc2)OC(=O)N(Nc2ccccc2)C1=O (centres undefined),outcome,[1],inactive
same,outcome,[2],inactive
same,outcome,[3],inactive
same,outcome,[4],inactive
same,outcome,[5],inactive
same,outcome,[6],inactive
same,AC50,"CD40, CD40 (gene 958)",24.1 µM (active)
same,AC50,[7],20 µM (active)
same,AC50,[8],31 µM (active)
CCc1ccc(C(=O)NN(C(=O)c2cc(C)cc(C)c2)C(C)(C)C)cc1,outcome,[1],inactive
same,outcome,[2],inactive
same,outcome,[3],inactive
same,outcome,[4],inactive
same,outcome,[5],inactive
same,outcome,[6],inactive
same,outcome,"CD40, CD40 (gene 958)",inactive
same,outcome,[7],inactive
same,outcome,[8],inactive
O=C(NC(=O)c1c(F)cccc1F)Nc1ccc(OC(F)(F)C(F)OC(F)(F)F)c(Cl)c1 (centres undefined),outcome,[1],inactive
same,outcome,[2],inactive
same,outcome,[3],inactive
same,outcome,[4],inactive
same,outcome,[5],inactive
same,outcome,[6],inactive
same,outcome,"CD40, CD40 (gene 958)",inactive
same,outcome,[7],inactive
same,outcome,[8],inactive
CCN(CC)C(=O)SCc1ccc(Cl)cc1,outcome,[1],inactive
same,outcome,[2],inactive
same,outcome,[3],inactive
same,outcome,[4],inactive
same,outcome,[5],inactive
same,outcome,[6],inactive
same,outcome,"CD40, CD40 (gene 958)",inactive
same,outcome,[7],inactive
same,outcome,[8],inactive
CN1CSC(=S)N(C)C1,outcome,[1],inactive
same,outcome,[2],inactive
same,outcome,[3],inactive
same,outcome,[4],inactive
same,AC50,[5],14.4 µM (active)
same,outcome,[6],inactive
same,outcome,"CD40, CD40 (gene 958)",inactive
same,AC50,[7],13 µM (active)
same,outcome,[8],inactive
O=C(O)C(F)(F)C(F)(F)C(F)(F)C(F)(F)C(F)(F)C(F)(F)C(F)(F)F,AC50,[1],30 µM (active)
same,outcome,[1],inactive
same,outcome,[2],inactive
same,outcome,[3],inactive
same,outcome,[4],inactive
same,outcome,[5],inactive
same,outcome,[6],inactive
same,AC50,"CD40, CD40 (gene 958)",23.1 µM (active)
same,outcome,"CD40, CD40 (gene 958)",inactive
same,AC50,[7],30 µM (active) and 13.3 µM (active)
same,outcome,[7],inactive
same,outcome,[8],inactive
O=[N+]([O-])/N=C1\NCCN1Cc1ccc(Cl)nc1,outcome,[1],inactive
same,outcome,[2],inactive
same,outcome,[3],inactive
same,outcome,[4],inactive
same,outcome,[5],inactive
same,outcome,[6],inactive
same,outcome,"CD40, CD40 (gene 958)",inactive
same,outcome,[7],inactive
same,outcome,[8],inactive
CNC(=O)Oc1ccccc1OC(C)C,AC50,[1],0.987 µM (active)
same,outcome,[2],inactive
same,outcome,[3],inactive
same,AC50,[4],0.147 µM (active)
same,outcome,[5],inactive
same,outcome,[6],inactive
same,outcome,"CD40, CD40 (gene 958)",inactive
same,outcome,[7],inactive
same,outcome,[8],inactive
CCC(C)(C)C(=O)OC1=C(c2ccc(Cl)cc2Cl)C(=O)OC12CCCCC2,AC50,[1],31.1 µM (active)
same,AC50,[2],28 µM (active)
same,AC50,[3],31 µM (active)
same,AC50,[4],31.4 µM (active)
same,AC50,[5],20 µM (active)
same,AC50,[6],30.9 µM (active)
same,AC50,"CD40, CD40 (gene 958)",10.5 µM (active)
same,AC50,[9],25.3 µM (active)
same,AC50,[7],32.6 µM (active)
same,AC50,[8],28.6 µM (active)
COP(=S)(OC)Oc1ccc(SC)c(C)c1,outcome,[1],inactive
same,outcome,[2],inactive
same,outcome,[3],inactive
same,outcome,[4],inactive
same,outcome,[5],inactive
same,outcome,[6],inactive
same,outcome,"CD40, CD40 (gene 958)",inactive
same,outcome,[9],inactive
same,outcome,[7],inactive
same,AC50,[8],30.6 µM (active)
